Measurements as given in PubChem BioAssay AID1159580 (chemical genetic matrix, 2015).
Hit rate of the full screen: of about 5,500 compounds, about 2,000 (36%) were called active. About 18% were inconclusive and are not listed. No stated cut-off is given here; in the data, active means normalized growth mostly below about 0.91 (no sharp cut-off); inconclusive means no clear call, values can overlap the other calls; inactive means mostly above about 0.92. The list shows a part of the results.

Assay: chemical genetic growth profiling, strain panel (AID 1159580);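 further: tested at 20 µM; growth read once vehicle control cultures reached saturation at 30 °C; 1 = growth at the plate median or of vehicle wells; lower values mean less growth of the strain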
Details: growth OD

Measured: normalized growth

CC1=NCCc2c1[nH]c1cc(O)ccc21
inactive: S. cerevisiae deletion strains, locus YJR075W, strain HOC1, active compounds read low 0.988 | S. cerevisiae deletion strains, locus YKL009W, strain mrt4, active compounds read low 0.951 | S. cerevisiae deletion strains, locus YKL068W, active compounds read low 0.993 | S. cerevisiae deletion strains, locus YKL085W, strain MDH1 (second series), active compounds read low 0.988 | S. cerevisiae deletion strains, locus YKL085W, strain MDH1, active compounds read low 0.988 | S. cerevisiae deletion strains, locus YKL160W, strain elf1, active compounds read low 0.955 | S. cerevisiae deletion strains, locus YKL190W, strain CNB1, active compounds read low 0.999 | S. cerevisiae deletion strains, locus YKR001C, strain vps1, active compounds read low 0.993 | S. cerevisiae deletion strains, locus YKR026C, strain gcn3, active compounds read low 0.989 | S. cerevisiae deletion strains, locus YKR091W, strain srl3, active compounds read low 0.988 | S. cerevisiae deletion strains, locus YLL001W, strain dnm1, active compounds read low 0.984 | S. cerevisiae deletion strains, locus YLL026W, active compounds read low 0.992 | S. cerevisiae deletion strains, locus YLL041C, strain sdh2, active compounds read low 0.97 | S. cerevisiae deletion strains, locus YLR027C, strain aat2, active compounds read low 0.985 | S. cerevisiae deletion strains, locus YLR039C, strain RIC1, active compounds read low 0.993 | S. cerevisiae deletion strains, locus YLR058C, strain SHM2, active compounds read low 0.971 | S. cerevisiae deletion strains, locus YLR102C, strain apc9, active compounds read low 0.993 | S. cerevisiae deletion strains, locus YLR113W, strain HOG1, active compounds read low 1 | S. cerevisiae deletion strains, locus YLR221C, strain rsa3, active compounds read low 1.03 | S. cerevisiae deletion strains, locus YLR258W, strain gsy2, active compounds read low 0.967 | S. cerevisiae deletion strains, locus YLR262C, strain YPT6 (second series), active compounds read low 0.989 | S. cerevisiae deletion strains, locus YLR262C, strain YPT6, active compounds read low 0.95 | S. cerevisiae deletion strains, locus YLR268W, strain sec22, active compounds read low 1.05 | S. cerevisiae deletion strains, locus YLR320W, strain mms22, active compounds read low 1.03 | S. cerevisiae deletion strains, locus YLR330W, strain CHS5, active compounds read low 0.996 | S. cerevisiae deletion strains, locus YLR342W, strain FKS1 (second series), active compounds read low 0.996 | S. cerevisiae deletion strains, locus YLR342W, strain FKS1, active compounds read low 0.992 | S. cerevisiae deletion strains, locus YLR357W, strain rsc2, active compounds read low 0.973 | S. cerevisiae deletion strains, locus YLR370C, strain arc18, active compounds read low 0.973 | S. cerevisiae deletion strains, locus YLR371W, strain rom2, active compounds read low 0.978 | S. cerevisiae deletion strains, locus YLR384C, strain iki3, active compounds read low 0.994 | S. cerevisiae deletion strains, locus YLR418C, strain cdc73, active compounds read low 0.995 | S. cerevisiae deletion strains, locus YML016C, strain PPZ1, active compounds read low 0.997 | S. cerevisiae deletion strains, locus YML032C, strain rad52, active compounds read low 0.995 | S. cerevisiae deletion strains, locus YML120C, strain ndi1, active compounds read low 0.962 | S. cerevisiae deletion strains, locus YML124C, strain tub3, active compounds read low 0.988 | S. cerevisiae deletion strains, locus YMR058W, strain fet3, active compounds read low 0.994 | S. cerevisiae deletion strains, locus YMR078C, strain ctf18, active compounds read low 0.979 | S. cerevisiae deletion strains, locus YMR125W, strain sto1, active compounds read low 0.928 | S. cerevisiae deletion strains, locus YMR129W, active compounds read low 0.986 | S. cerevisiae deletion strains, locus YMR205C, strain PFK2, active compounds read low 0.95 | S. cerevisiae deletion strains, locus YMR223W, strain ubp8, active compounds read low 0.961 | S. cerevisiae deletion strains, locus YMR231W, strain pep5, active compounds read low 0.991 | S. cerevisiae deletion strains, locus YMR263W, strain SAP30, active compounds read low 0.99 | S. cerevisiae deletion strains, locus YMR307W, strain GAS1, active compounds read low 0.987 | S. cerevisiae deletion strains, locus YNL067W, strain RPL9B, active compounds read low 1.02 | S. cerevisiae deletion strains, locus YNL071W, strain lat1, active compounds read low 0.981 | S. cerevisiae deletion strains, locus YNL128W, strain TEP1, active compounds read low 0.97 | S. cerevisiae deletion strains, locus YNL153C, strain GIM3, active compounds read low 1 | S. cerevisiae deletion strains, locus YNL183C, strain NPR1, active compounds read low 0.928 | S. cerevisiae deletion strains, locus YNL209W, strain ssb2, active compounds read low 0.988 | S. cerevisiae deletion strains, locus YNL233W, strain BNI4, active compounds read low 1 | S. cerevisiae deletion strains, locus YNL248C, strain rpa49, active compounds read low 0.926 | S. cerevisiae deletion strains, locus YNL250W, strain rad50, active compounds read low 0.981 | S. cerevisiae deletion strains, locus YNL271C, strain bni1, active compounds read low 1 | S. cerevisiae deletion strains, locus YNL298W, strain CLA4, active compounds read low 0.985 | S. cerevisiae deletion strains, locus YNL307C, strain MCK1, active compounds read low 0.988 | S. cerevisiae deletion strains, locus YNL322C, strain KRE1 (second series), active compounds read low 0.981 | S. cerevisiae deletion strains, locus YNL322C, strain KRE1, active compounds read low 0.992 | S. cerevisiae deletion strains, locus YNR049C, strain mso1, active compounds read low 0.97 | S. cerevisiae deletion strains, locus YNR052C, strain pop2, active compounds read low 0.995 | S. cerevisiae deletion strains, locus YOL006C, strain TOP1, active compounds read low 1.04 | S. cerevisiae deletion strains, locus YOL012C, strain htz1 1.3 | S. cerevisiae deletion strains, locus YOL147C, strain pex11, active compounds read low 0.998 | S. cerevisiae deletion strains, locus YOR001W, strain rrp6, active compounds read low 1.01 | S. cerevisiae deletion strains, locus YOR061W, strain CKA2, active compounds read low 0.978 | S. cerevisiae deletion strains, locus YOR069W, strain VPS5, active compounds read low 0.973 | S. cerevisiae deletion strains, locus YOR070C, strain gyp1, active compounds read low 1.01 | S. cerevisiae deletion strains, locus YOR080W, strain dia2, active compounds read low 1.01 | S. cerevisiae deletion strains, locus YOR083W, strain WHI5, active compounds read low 0.954 | S. cerevisiae deletion strains, locus YOR106W, strain vam3, active compounds read low 0.93 | S. cerevisiae deletion strains, locus YOR136W, strain idh2, active compounds read low 0.985 | S. cerevisiae deletion strains, locus YOR144C, strain elg1, active compounds read low 0.994 | S. cerevisiae deletion strains, locus YOR184W, strain ser1, active compounds read low 0.969 | S. cerevisiae deletion strains, locus YOR231W, strain MKK1, active compounds read low 0.985 | S. cerevisiae deletion strains, locus YOR265W, strain rbl2, active compounds read low 0.976 | S. cerevisiae deletion strains, locus YOR270C, strain vph1, active compounds read low 1.02 | S. cerevisiae deletion strains, locus YOR290C, strain snf2, active compounds read low 0.911 | S. cerevisiae deletion strains, locus YOR316C, strain cot1, active compounds read low 0.992 | S. cerevisiae deletion strains, locus YPL051W, strain arl3, active compounds read low 1.01 | S. cerevisiae deletion strains, locus YPL055C, strain LGE1, active compounds read low 0.956 | S. cerevisiae deletion strains, locus YPL078C, strain atp4, active compounds read low 0.928 | S. cerevisiae deletion strains, locus YPL106C, strain sse1, active compounds read low 0.943 | S. cerevisiae deletion strains, locus YPL240C, strain hsp82, active compounds read low 0.992 | S. cerevisiae deletion strains, locus YPL241C, strain CIN2, active compounds read low 0.996 | S. cerevisiae deletion strains, locus YPL256C, strain CLN2, active compounds read low 0.991 | S. cerevisiae deletion strains, locus YPR119W, strain clb2, active compounds read low 0.989 | S. cerevisiae deletion strains, locus YPR141C, strain kar3, active compounds read low 0.981 | S. cerevisiae deletion strains, locus YPR163C, strain tif3, active compounds read low 1 | S. cerevisiae deletion strains, locus YPR167C, strain met16, active compounds read low 0.998 | S. cerevisiae deletion strains, strain wtn01, active compounds read low 0.992 | S. cerevisiae strains, strain wild type, active compounds read low 0.988
